Laboratory results taken from the supplement of paper PMC8728848.
The entries come from a sample that favours the strongest signals as a whole.

Key:
Test in all cases: glycan array binding signal (z-score within array); higher = stronger binding
Conditions in all cases: glycan notation: IUPAC condensed, linker removed
[1] = target: Gal(b1-4)GlcNAc(b1-3)Gal(b1-4)[Fuc(a1-3)]GlcNAc(b1-3)Gal(b1-4)[Fuc(a1-3)]GlcNAc
Procedure, shortened: (§1)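 Glycan array binding is given as a within-array Z-score, which can be read as non-binding when negative. The arrays, 3228 of them, came from the Consortium for Functional Glycomics database and were retained only where the protein sequence was available. Z-scores were averaged across arrays of the same protein sequence at different concentrations or buffers and across linkers.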

[2] = target: Gal(b1-4)GlcNAc(b1-3)[Fuc(a1-3)GlcNAc(b1-6)]Gal(b1-4)Glc
Procedure, shortened: as §1

Gal3S(b1-4)GlcNAc = target: Gal3S(b1-4)GlcNAc
Procedure, shortened: as §1

[3] = target: GalNAc(a1-3)GalNAc(b1-3)Gal(a1-4)Gal(b1-4)Glc
Procedure, shortened: as §1

[4] = target: GalNAc(b1-3)Gal(a1-4)Gal(b1-4)GlcNAc
Procedure, shortened: as §1

[5] = target: GlcNAc(b1-2)Man(a1-3)[GlcNAc(b1-4)][GlcNAc(b1-2)Man(a1-6)]Man(b1-4)GlcNAc(b1-4)[Fuc(a1-6)]GlcNAc
Procedure, shortened: as §1

[6] = target: GlcNAc(b1-2)[GlcNAc(b1-4)]Man(a1-3)[GlcNAc(b1-4)][GlcNAc(b1-2)Man(a1-6)]Man(b1-4)GlcNAc(b1-4)GlcNAc
Procedure, shortened: as §1

[7] = target: GlcNAc(b1-3)Gal(b1-4)GlcNAc(b1-3)[GlcNAc(b1-3)Gal(b1-4)GlcNAc(b1-3)]GalNAc
Procedure, shortened: as §1

GlcNAc(b1-3)GalNAc = target: GlcNAc(b1-3)GalNAc
Procedure, shortened: as §1

[8] = target: GlcNAc(b1-4)GlcNAc(b1-4)GlcNAc(b1-4)GlcNAc(b1-4)GlcNAc
Procedure, shortened: as §1

Man(a1-3)[Man(a1-6)]Man = target: Man(a1-3)[Man(a1-6)]Man
Procedure, shortened: as §1

Neu5Ac(a2-3)Gal = target: Neu5Ac(a2-3)Gal
Procedure, shortened: as §1

[9] = target: Neu5Ac(a2-3)Gal(b1-3)GalNAc(b1-3)Gal(a1-4)Gal(b1-4)Glc
Procedure, shortened: as §1

[10] = target: Neu5Ac(a2-3)Gal(b1-3)GlcNAc(b1-2)Man(a1-3)[GlcNAc(b1-4)][Neu5Ac(a2-3)Gal(b1-3)GlcNAc(b1-2)Man(a1-6)]Man(b1-4)GlcNAc(b1-4)GlcNAc
Procedure, shortened: as §1

[11] = target: Neu5Ac(a2-3)Gal(b1-3)[Fuc(a1-4)]GlcNAc
Procedure, shortened: as §1

[12] = target: Neu5Ac(a2-3)Gal(b1-4)GlcNAc(b1-3)Gal(b1-4)GlcNAc
Procedure, shortened: as §1

[13] = target: Neu5Ac(a2-3)Gal(b1-4)GlcNAc(b1-3)Gal(b1-4)GlcNAc(b1-3)Gal(b1-4)GlcNAc
Procedure, shortened: as §1

[14] = target: Neu5Ac(a2-3)Gal(b1-4)GlcNAc(b1-3)Gal(b1-4)GlcNAc(b1-3)GalNAc
Procedure, shortened: as §1

[15] = target: Neu5Ac(a2-3)Gal(b1-4)[Fuc(a1-3)]GlcNAc(b1-6)[Neu5Ac(a2-3)Gal(b1-3)]GalNAc
Procedure, shortened: as §1

Neu5Ac(a2-6)Gal(b1-4)Glc = target: Neu5Ac(a2-6)Gal(b1-4)Glc
Procedure, shortened: as §1

[16] = target: Neu5Ac(a2-6)Gal(b1-4)GlcNAc(b1-2)Man(a1-3)[GlcNAc(b1-4)][Neu5Ac(a2-6)Gal(b1-4)GlcNAc(b1-2)Man(a1-6)]Man(b1-4)GlcNAc(b1-4)GlcNAc
Procedure, shortened: as §1

[17] = target: Neu5Ac(a2-6)Gal(b1-4)GlcNAc(b1-2)Man(a1-3)[Man(a1-6)]Man(b1-4)GlcNAc(b1-4)GlcNAc
Procedure, shortened: as §1

[18] = target: Neu5Ac(a2-6)Gal(b1-4)GlcNAc(b1-6)[Gal(b1-3)]GalNAc
Procedure, shortened: as §1

[19] = target: Neu5Ac(a2-8)Neu5Ac(a2-3)Gal(b1-3)GalNAc(b1-4)[Neu5Ac(a2-3)]Gal(b1-4)Glc
Procedure, shortened: as §1

[20] = target: Neu5Ac(a2-8)Neu5Ac(a2-3)Gal(b1-4)GlcNAc
Procedure, shortened: as §1

[21] = target: Neu5Gc(a2-3)Gal(b1-4)GlcNAc
Procedure, shortened: as §1

[22] = target: Neu5Gc(a2-3)Gal(b1-4)GlcNAc(b1-3)Gal(b1-4)GlcNAc(b1-2)Man(a1-3)[Neu5Gc(a2-3)Gal(b1-4)GlcNAc(b1-3)Gal(b1-4)GlcNAc(b1-2)Man(a1-6)]Man(b1-4)GlcNAc(b1-4)GlcNAc
Procedure, shortened: as §1

[23] = target: Neu5Gc(b2-6)Gal(b1-4)GlcNAc
Procedure, shortened: as §1

B1: PX9961V-pdi-562-26-562 (Parabacteroides distasonis) (protein)
chain: EIFSEITTDNYYQNSNNIYAALVNNYAKAFSTGWSDARYFLQEVTADQLMIPTRGKHGYNGGEYVRLHEHKWTVEENFVYNGWAAPFQGIALCNNTLSDFENLDFSTFKLTEETKNEYIAELRALRVWNYMFLIDFFRHVPIVTDIEEVKAQSTPLEVFNFMESELLAILPDLPKNRGVSRFDQAGVASILVRLYLNAEKWIGISKYDECEQMAQAILDGKYGEYSIDPDYRGPFRSGINGYRSKENIMEFAIKKNYFEASWLYNMWMHYQDRYSLDNDWQGWNGGNLAPSRDLYGNLYQDKLGMPFEKFPDGDIRKKAFRVISNDGDYEGFFLMGTQYKFDYEKGYGFTDEVITGTEEYNGKPLVYVDQVGRFSEGETGLAKGSHVIYGEENTGYRLIKFPWLPQSKDLFQMNSIPEIRLAEIYYSLAECKYRSGDKIGAARLLDVVRKRYYKAEDWSKFSYESNISKLTDDEFVDELGREFIGERHRRIDLIRWNRFSEGAWWDKTPDATNQDVFPIPYRALNANPLLKQTTAGF
glycan array binding signal (z-score) [1]: -0.412
glycan array binding signal (z-score) [2]: -0.429
glycan array binding signal (z-score) (Gal3S(b1-4)GlcNAc): -0.447
glycan array binding signal (z-score) [3]: -0.432
glycan array binding signal (z-score) [4]: -0.339
glycan array binding signal (z-score) [5]: -0.145
glycan array binding signal (z-score) [6]: -0.324
glycan array binding signal (z-score) [7]: -0.471
glycan array binding signal (z-score) (GlcNAc(b1-3)GalNAc): -0.21
glycan array binding signal (z-score) [8]: 0.049
glycan array binding signal (z-score) (Man(a1-3)[Man(a1-6)]Man): -0.443
glycan array binding signal (z-score) (Neu5Ac(a2-3)Gal): -0.711
glycan array binding signal (z-score) [9]: -0.516
glycan array binding signal (z-score) [10]: 0.213
glycan array binding signal (z-score) [11]: -0.598
glycan array binding signal (z-score) [12]: -0.53
glycan array binding signal (z-score) [13]: -0.516
glycan array binding signal (z-score) [14]: -0.319
glycan array binding signal (z-score) [15]: 2.66
glycan array binding signal (z-score) (Neu5Ac(a2-6)Gal(b1-4)Glc): -0.644
glycan array binding signal (z-score) [16]: -0.373
glycan array binding signal (z-score) [17]: -0.231
glycan array binding signal (z-score) [18]: -0.27
glycan array binding signal (z-score) [19]: -0.606
glycan array binding signal (z-score) [20]: -0.574
glycan array binding signal (z-score) [21]: 0.017
glycan array binding signal (z-score) [22]: -0.054
glycan array binding signal (z-score) [23]: -0.322
